Screening results as filed in PubChem BioAssay.
AGP1 TOR yeast = modulators of AGP1-GFP expression in yeast TOR pathway, primary screen, cell-based, multiplex flow cytometry, S. cerevisiae, MLPCN library; 3 h; GFP as percent of DMSO wells; GFP response vs DMSO, % at 10 µM; hit rate 0.02% among 320,000;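 active = GFP response relative to DMSO above a set limit, near screen average plus 3 SD, cut at about 150% in these data; inconclusive = fewer than 70 cells counted for the yeast strain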;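 also: median GFP channel fluorescence of the gated AGP1 strain per well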
LAP4 TOR yeast = modulators of LAP4-GFP expression in yeast, primary screen, S. cerevisiae, multiplex flow cytometry, MLPCN library | 3 h; median GFP as percent of DMSO wells | GFP response vs DMSO, % at 10 µM | hit rate 0.34% among 320,000 | AID 2023, 2009;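 active = GFP response vs DMSO above a set limit, about the screen mean plus 3 SD, cut at about 150% in these data; inconclusive = under 70 cell events counted for the yeast strain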
RPL19A TOR yeast = RPL19A-GFP expression modulators in yeast, primary screen, cell-based, S. cerevisiae, multiplex flow cytometry, MLPCN | S. cerevisiae RPL19A-GFP strain, 3 h; active compounds read low | percent response vs DMSO, % at 10 µM | hit rate 0.3% among 330,000;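 active = percent response vs DMSO below 50%; inconclusive = fewer than 70 events counted for the yeast strain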;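 also: median channel GFP fluorescence of the barcoded RPL19A-GFP strain; lower means less RPL19A-GFP as with rapamycin TOR inhibition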
MEP2 TOR yeast = modulators of MEP2-GFP levels in yeast, primary screen, S. cerevisiae, multiplex flow cytometry, MLPCN library; S. cerevisiae MEP2-GFP strain, 3 h; 100% = DMSO control level; GFP response vs DMSO, % at 10 µM; hit rate 0.51% among 330,000;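 active = GFP response versus DMSO above a set limit, roughly screen mean plus 3 SD, cut at about 180% in these data; inconclusive = fewer than 70 cells counted for a yeast strain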;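 also: median GFP fluorescence of the barcode-gated MEP2-GFP cells per well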
CIT2-GFP yeast = modulators of CIT2-GFP expression in yeast, primary screen, S. cerevisiae, GFP fusion, multiplex flow cytometry, MLPCN library; GFP response vs DMSO, % at 10 µM; S. cerevisiae CIT2-GFP strain, 3 h; 100 means same as DMSO wells; hit rate 0.065% among 320,000; AID 2029, 2009;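 active = GFP response relative to DMSO above a set limit, near the screen mean plus 3 SD, cut at about 150% in these data; inconclusive = Fewer than 70 cells measured for a yeast strain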;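 also: ratio of well median GFP fluorescence to mean of DMSO wells on the plate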
VLA-4 inh = inhibition in human VLA-4 binding assay, primary screen, VLA-4 allosteric modulator project, MLPCN library, flow cytometry, VLA-4 expressing cells | inhibition, % (about 7 µM as worked out from the volumes in the protocol) | ligand binding flow cytometry | Integrin alpha-4 (Homo sapiens), P13612 | hit rate 0.2% among 330,000 | AID 2557, 2010; in the data active = inhibition above about 50%
Target sequence (P13612 whole entry, looked up): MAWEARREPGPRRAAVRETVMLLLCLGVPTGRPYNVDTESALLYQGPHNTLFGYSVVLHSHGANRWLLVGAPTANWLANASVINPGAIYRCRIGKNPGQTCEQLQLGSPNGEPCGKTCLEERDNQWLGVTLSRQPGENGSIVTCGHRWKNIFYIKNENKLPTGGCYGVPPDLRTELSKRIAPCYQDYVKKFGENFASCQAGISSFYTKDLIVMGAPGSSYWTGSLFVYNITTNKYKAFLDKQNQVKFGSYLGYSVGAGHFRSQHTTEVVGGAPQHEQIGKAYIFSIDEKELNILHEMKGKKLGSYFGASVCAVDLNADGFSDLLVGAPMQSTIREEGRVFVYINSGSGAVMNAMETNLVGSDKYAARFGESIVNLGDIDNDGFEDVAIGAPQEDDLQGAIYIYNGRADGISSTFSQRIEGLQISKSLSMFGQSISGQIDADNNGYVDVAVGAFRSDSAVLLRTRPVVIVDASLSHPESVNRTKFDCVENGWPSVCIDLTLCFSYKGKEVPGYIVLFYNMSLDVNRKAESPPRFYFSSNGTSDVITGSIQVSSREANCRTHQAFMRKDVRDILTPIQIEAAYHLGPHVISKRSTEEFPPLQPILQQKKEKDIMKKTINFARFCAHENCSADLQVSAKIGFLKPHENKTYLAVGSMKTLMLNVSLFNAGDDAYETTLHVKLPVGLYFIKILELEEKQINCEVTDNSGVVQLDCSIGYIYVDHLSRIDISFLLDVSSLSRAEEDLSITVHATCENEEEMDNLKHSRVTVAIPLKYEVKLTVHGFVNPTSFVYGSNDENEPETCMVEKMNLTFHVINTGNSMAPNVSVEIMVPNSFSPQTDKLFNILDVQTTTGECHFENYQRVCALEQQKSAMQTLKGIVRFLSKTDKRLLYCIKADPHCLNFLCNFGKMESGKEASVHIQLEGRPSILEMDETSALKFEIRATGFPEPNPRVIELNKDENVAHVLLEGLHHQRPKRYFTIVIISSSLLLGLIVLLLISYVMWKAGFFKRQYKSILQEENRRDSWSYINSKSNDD
Each line names hits and unclear results; the compound was inactive in the other large screens; [ ] = another dose, or the depositor's remark. This is a sample that favours compounds with a hit; in the whole collection about 1.1% have one here.

C=CCOc1ccc(C2/C(=C(\O)c3ccc4c(c3)CC(C)O4)C(=O)C(=O)N2CCN2CCOCC2)cc1OCC (stereo not drawn)	none
CC(C)(C)C(=O)/C=c1\s/c(=C\c2ccc(-c3ccc([N+](=O)[O-])cc3)o2)c(=O)n1CC(=O)NC(N)=O	CIT2-GFP yeast 152.3 (no result: VLA-4 inh)
CC(=O)Nc1ccc(NS(=O)(=O)c2cc([N+](=O)[O-])ccc2C)cc1	VLA-4 inh 55
CCN(CC)/C(=N\S(=O)(=O)c1ccc(F)cc1)c1ccccc1	none
O=Cc1ccc(N2N=C(c3ccccc3)CC2c2ccccc2)cc1 (stereo not drawn)	AGP1 TOR yeast inconclusive, MEP2 TOR yeast 208.4[may fluoresce violet], CIT2-GFP yeast inconclusive
O=C1C(=O)N(C/C=C/c2ccccc2)c2ccccc21	none
COc1ccc(S(=O)(=O)N2CCCCCC2)cc1C(=O)N1CCN(c2ccccc2O)CC1	none
CCc1ccc(NC(=O)c2[nH]c(C)c(C(C)=O)c2C)cc1	none
CC(=O)c1cccc(Nc2nc(N3CCOCC3)nc(N3CCOCC3)n2)c1	MEP2 TOR yeast 226[may fluoresce violet], CIT2-GFP yeast inconclusive
Cc1nonc1C(=O)N/N=C/c1ccc([N+](=O)[O-])o1	LAP4 TOR yeast 152
COc1ccc(C2=NN(c3ccccc3)C(c3ccc(OC)c(OC)c3)C2)cc1 (stereo not drawn)	MEP2 TOR yeast 182.9[may fluoresce violet], CIT2-GFP yeast inconclusive
CN1CCN(C2=C(Cl)C(=O)C(c3cnc(N4CCCCC4)s3)=C(Cl)C2=O)CC1	LAP4 TOR yeast 196[may fluoresce violet], MEP2 TOR yeast 319[may fluoresce violet], CIT2-GFP yeast inconclusive
Nn1cnnc1SCC(=O)N1CCc2ccccc2C1	none
Cn1c(CSc2nc3ccccc3s2)nnc1SCC(=O)NCc1cccnc1	AGP1 TOR yeast inconclusive, RPL19A TOR yeast 42.5[may fluoresce violet], MEP2 TOR yeast 588.4[may fluoresce violet], CIT2-GFP yeast inconclusive
O=S(=O)(O)c1cccc2cccc(Nc3ccccc3)c12	none
Cc1cccc(OCC(=O)Nc2ccc3c(C)cc(=O)oc3c2)c1	none
Oc1c(N=Nc2ccccn2)ccc2ccccc12	LAP4 TOR yeast 171.4
C[C@]12C[C@H](O)[C@@H]3c4ccc(O)cc4CCC3[C@@H]1CCC2=O (stereo partly drawn)	none
CCOc1cc(C(=S)N2CCCCC2)ccc1OS(=O)(=O)c1ccc(Cl)cc1	LAP4 TOR yeast 209
O=C(O)c1ccc(/C=C(\c2nc3ccccc3[nH]2)c2nc3ccccc3s2)cc1	MEP2 TOR yeast 223[may fluoresce violet], CIT2-GFP yeast inconclusive
O=C(NCC1CCCO1)c1nn2c(C(F)(F)F)cc(-c3ccc(Br)o3)nc2c1Br (stereo not drawn)	none
CN(C)c1cccc(C(=O)N/N=C/c2ccccc2F)c1	MEP2 TOR yeast 291[may fluoresce violet], CIT2-GFP yeast inconclusive
O=C1c2cccc3c([N+](=O)[O-])ccc(c23)C(=O)N1c1nccs1	MEP2 TOR yeast 218
CCOc1cccc(C(=O)Nc2ccccc2C(=O)N2CCN(C)CC2)c1	none
COc1cc2ccc(=O)oc2c(O[C@@H]2O[C@H](CO)[C@@H](O)[C@H](O)[C@H]2O)c1O	AGP1 TOR yeast inconclusive, RPL19A TOR yeast 46[may fluoresce violet], MEP2 TOR yeast 287[may fluoresce violet], CIT2-GFP yeast inconclusive
Cn1ccsc1=NC(=O)c1ccc([N+](=O)[O-])o1	MEP2 TOR yeast 241[may fluoresce violet], CIT2-GFP yeast inconclusive
COc1ccc(NC(=O)c2csc(Cc3ccccc3)n2)cc1	RPL19A TOR yeast 45.3[may fluoresce violet], MEP2 TOR yeast 530.2[may fluoresce violet], CIT2-GFP yeast inconclusive
COc1ccc(/C=C/C(=O)NC(=S)NNC(=O)c2cccnc2)cc1	none
CCCCn1nc(-c2ccccc2)c2nc3ccccc3nc21	AGP1 TOR yeast inconclusive, RPL19A TOR yeast 16.9[may fluoresce violet], MEP2 TOR yeast 426.1[may fluoresce violet], CIT2-GFP yeast inconclusive
CC(=O)N/N=C/c1cc(C(C)(C)C)cc(/C=N/NC(C)=O)c1O	LAP4 TOR yeast 291[may fluoresce violet], MEP2 TOR yeast 395[may fluoresce violet], CIT2-GFP yeast inconclusive
CCOC(=O)c1nnn(-c2nonc2N)c1CN1CCCCCC1	none
CCOc1ccc2c(c1)c1nnc(SCC(=O)NC3CC3)nc1n2C	none
CN1CCSc2ccc(C(=O)Nc3cccc(F)c3)cc21	LAP4 TOR yeast 153
COc1ccc(NC(=O)COC(=O)c2ccc(Cl)c(S(N)(=O)=O)c2)c([N+](=O)[O-])c1	none
COc1cccc(/C=N/NC(=O)CCC(=O)Nc2ccc(Br)cc2)c1	MEP2 TOR yeast 195
COc1ccccc1CNC(=O)CN1CCN(c2ccc(C(C)=O)cc2)CC1	none
O=c1[nH]c(NCc2ccccc2)nc2c1CCC2	none
CCc1c(C#N)c(SCCC(=O)Nc2cccc(OC)c2)nc2c1C(=O)CC(C)(C)C2	MEP2 TOR yeast 220.7[may fluoresce violet], CIT2-GFP yeast inconclusive
CCn1c(C)nnc1SCC(=O)Nc1ccc(Cl)cc1	none
Cc1ccn2c(NC3CCCCC3)c(-c3cccc(-c4cccc(Cl)c4)c3)nc2c1	LAP4 TOR yeast 152
CC1CCCC(C)N1C(=O)COC(=O)/C=C/c1ccc(Br)o1 (stereo not drawn)	none
Nc1nc(SCC(=O)Nc2cc(C(F)(F)F)ccc2N2CCOCC2)n[nH]1	MEP2 TOR yeast 181
COC(=O)C1=C(C)NC(=O)CC1c1cccc(OC)c1OC (stereo not drawn)	none
C[C@H](CO)N1C[C@H](C)[C@@H](CN(C)S(=O)(=O)c2ccc(F)cc2)Oc2ccc(NC(=O)NC3CCCCC3)cc2C1=O	none
O=C1CC(C(=O)N2CCc3ccccc32)CN1c1cccc(C(F)(F)F)c1 (stereo not drawn)	none
O=C(N/N=C/c1c[nH]c2ccccc12)c1sc2ccccc2c1Cl	none
COC(=O)Cc1c(C)c2ccc(O)c(CNCc3ccc(OC)c(OC)c3)c2oc1=O	AGP1 TOR yeast inconclusive, MEP2 TOR yeast 547[may fluoresce violet], CIT2-GFP yeast inconclusive
CCOC(=O)C1C(=O)C=C(c2ccc(C)cc2)CC1c1ccco1 (stereo not drawn)	MEP2 TOR yeast 240
CNc1[nH]c(=O)[nH]c(=O)c1N=Nc1cc(Cl)ccc1Cl	none
COc1ccc(S(=O)(=O)N(C)CC(=O)NCCc2ccccc2)cc1OC	none
Cc1cc(O)c2c(-c3ccccc3)cc(=O)oc2c1	AGP1 TOR yeast inconclusive, RPL19A TOR yeast 45[may fluoresce violet], MEP2 TOR yeast 266[may fluoresce violet], CIT2-GFP yeast inconclusive
CC(C)c1nnc(-c2ccc(Cl)cc2)c(N(C)C)n1	MEP2 TOR yeast 220 (no result: AGP1 TOR yeast)
CCN1CCN(C2=C(NS(=O)(=O)c3ccccc3)C(=O)c3ccccc3C2=O)CC1	AGP1 TOR yeast inconclusive, RPL19A TOR yeast 38[may fluoresce violet], MEP2 TOR yeast 250[may fluoresce violet], CIT2-GFP yeast inconclusive
COc1ccc(-c2nn(-c3ccccc3)cc2C(=O)N/N=C/c2ccc([N+](=O)[O-])o2)cc1	LAP4 TOR yeast 181, MEP2 TOR yeast 204, CIT2-GFP yeast 228
COC(=O)[C@]1(CC(C)C)N[C@H](c2ccc(-c3cccc(Cl)c3)cc2)[C@@H]2C(=O)N(C)C(=O)[C@@H]21	none
Cc1ccc(C(=O)Nc2cccnc2)cc1S(=O)(=O)N1CCOCC1	none (no result: CIT2-GFP yeast)
